From PubChem BioAssay AID1159580 (chemical genetic matrix, 2015)
Values joined by “and” are separate entries in the source; they are usually repeats but may differ in a detail not shown here. Identical values can stand only once. Out of some 5,500 compounds screened, about 2,000 (36%) were called active. Roughly 18% stayed inconclusive and do not appear here. No stated cut-off is given here; in the data, active means normalized growth mostly below about 0.91 (no sharp cut-off); inconclusive means no clear call, values can overlap the other calls; inactive means mostly above about 0.92. The list shows a part of the results.

Assay: chemical genetic growth profiling, strain panel (AID 1159580);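 further: tested at 20 µM; growth read once vehicle control cultures reached saturation at 30 °C; 1 = growth at the plate median or of vehicle wells; lower values mean less growth of the strain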
Conditions: S. cerevisiae deletion strains, growth OD

Measured: normalized growth

CC(C)c1c(O)ccc2c1CCC1C(C)(C)CCC[C@]21C (stereo partly specified)
active: locus YAL013W, strain DEP1, active compounds read low 0.063 | locus YAL021C, strain ccr4, active compounds read low 0.888 | locus YAL026C, strain drs2, active compounds read low 0.451 | locus YAL030W, strain snc1, active compounds read low 0.319 | locus YBL061C, strain skt5, active compounds read low 0.329 | locus YBR009C, strain hhf1, active compounds read low 0.182 | locus YBR021W, strain FUR4, active compounds read low 0.517 | locus YBR023C, strain chs3, active compounds read low 0.43 | locus YBR171W, strain sec66, active compounds read low 0.606 | locus YBR229C, strain ROT2, active compounds read low 0.245 | locus YBR231C, strain swc5, active compounds read low 0.258 | locus YBR279W, strain paf1, active compounds read low 0.769 | locus YCL011C, strain gbp2, active compounds read low 0.365 | locus YCL016C, strain dcc1, active compounds read low 0.353 | locus YCL029C, strain bik1, active compounds read low 0.29 | locus YCR088W, strain abp1, active compounds read low 0.848 | locus YDL035C, strain GPR1, active compounds read low 0.118 | locus YDL040C, strain nat1, active compounds read low 0.749 | locus YDL074C, strain BRE1, active compounds read low 0.111 | locus YDL101C, strain DUN1, active compounds read low 0.185 | locus YDL134C, strain PPH21, active compounds read low 0.0876 | locus YDL185W, strain tfp1, active compounds read low 0.135 | locus YDL192W, strain arf1, active compounds read low 0.139 | locus YDR069C, strain doa4, active compounds read low 0.842 | locus YDR101C, strain arx1, active compounds read low 0.43 | locus YDR137W, strain rgp1, active compounds read low 0.134 | locus YDR150W, strain NUM1, active compounds read low 0.399 | locus YDR159W, strain sac3, active compounds read low 0.304 | locus YDR162C, strain NBP2, active compounds read low 0.0592 | locus YDR195W, strain ref2 0.163 | locus YDR297W, strain sur2, active compounds read low 0.353 | locus YDR318W, strain mcm21, active compounds read low 0.182 | locus YDR335W, strain msn5, active compounds read low 0.863 | locus YDR388W, active compounds read low 0.38 | locus YDR392W, strain spt3, active compounds read low 0.141 | locus YDR502C, strain sam2, active compounds read low 0.185 | locus YEL003W, strain gim4, active compounds read low 0.543 | locus YEL061C, strain CIN8 (second series), active compounds read low 0.667 | locus YER015W, strain faa2, active compounds read low 0.548 | locus YER016W, strain bim1, active compounds read low 0.302 | locus YER110C, active compounds read low 0.713 | locus YER155C, strain BEM2, active compounds read low 0.0776 | locus YER167W, strain BCK2, active compounds read low 0.0994 | locus YGL078C, strain dbp3, active compounds read low 0.835 | locus YGL086W, strain mad1, active compounds read low 0.135 | locus YGL167C, strain pmr1, active compounds read low 0.248 | locus YGL227W, strain vid30, active compounds read low 0.691 | locus YGL240W, strain doc1, active compounds read low 0.822 | locus YGL248W, strain PDE1, active compounds read low 0.113 | locus YGL253W, strain hxk2, active compounds read low 0.67 | locus YGR135W, strain pre9, active compounds read low 0.373 | locus YGR252W, strain gcn5, active compounds read low 0.212 | locus YHR013C, strain ard1, active compounds read low 0.548 | locus YHR027C, strain rpn1, active compounds read low 0.527 | locus YHR030C, strain SLT2, active compounds read low 0.06 and 0.129 | locus YHR079C, strain IRE1 (second series), active compounds read low 0.335 | locus YHR079C, strain IRE1, active compounds read low 0.215 | locus YHR094C, strain hxt1, active compounds read low 0.272 | locus YHR129C, strain ARP1, active compounds read low 0.0824 | locus YHR142W, strain chs7, active compounds read low 0.682 | locus YHR200W, strain rpn10, active compounds read low 0.309 | locus YIL066C, strain RNR3, active compounds read low 0.111 | locus YIL073C, strain SPO22, active compounds read low 0.181 | locus YIL125W, strain kgd1, active compounds read low 0.395 | locus YIR030C, strain dcg1, active compounds read low 0.292 | locus YJL095W, strain BCK1 (second series), active compounds read low 0.103 | locus YJL095W, strain BCK1, active compounds read low 0.0705 and 0.204 | locus YJL129C, strain trk1, active compounds read low 0.259 | locus YJL134W, strain LCB3, active compounds read low 0.373 | locus YJL164C, strain tpk1, active compounds read low 0.197 | locus YJL166W, strain qcr8, active compounds read low 0.32 | locus YJL168C, strain set2, active compounds read low 0.725 | locus YJL187C, strain SWE1 (second series), active compounds read low 0.117 | locus YJL187C, strain SWE1, active compounds read low 0.403
inactive: locus YCL069W, strain vba3, active compounds read low 0.932 | locus YDL005C, strain med2, active compounds read low 0.961 | locus YDR001C, strain nth1, active compounds read low 1 | locus YDR334W, strain swr1, active compounds read low 0.974 | locus YEL037C, strain rad23, active compounds read low 0.991 | locus YER111C, strain swi4, active compounds read low 0.971 | locus YER155C, strain BEM2 (second series), active compounds read low 0.925 | locus YFR010W, strain ubp6, active compounds read low 0.929 | locus YGL173C, strain kem1, active compounds read low 0.947 | locus YJL092W, strain hpr5, active compounds read low 0.926 | locus YJL115W, strain asf1, active compounds read low 1.02 | locus YJL154C, strain vps35, active compounds read low 1.01
